Test results from PubChem BioAssay AID686978 (National Center for Advancing Translational Sciences (NCATS), 2013).
The campaign covered roughly 420,000 compounds. About 64,000 (15%) were called active. Not shown: some 27% with an inconclusive outcome. Calls come from the whole dose curve; as a rule, active = well fitted inhibition curve with a large enough effect; inconclusive = small, poorly fitted or top-dose-only effect; inactive = flat fitted curve, though single readings scatter. A selection follows.

Experiment: qHTS for Inhibitors of human tyrosyl-DNA phosphodiesterase 1 (TDP1): qHTS in cells in absence of CPT; note: nearly all actives have a fitted effect of over 55% in size
Settings: DT40 Tdp1-/- hTDP1 cells, no CPT, ATP luminescence, 48 h; activity change, negative = growth inhibition: at 46.2 µM (top of the series)
How it was run: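 Seeded 400 DT40-hTDP1 cells/well (vehicle DMSO, no 20 nM CPT); pinned compounds; ≥48 hr at 37 °C; CellTiter-Glo luminescence as viability measure.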
% is set by controls: 0 for no effect and ±100 for the full control effect; potency is the fitted concentration of half-maximal effect.

Structure (SMILES)	activity change, negative = growth inhibition	Potency
O=C1CN(C(=O)COC(=O)c2cnc(Cl)c(Cl)c2)c2ccccc2N1	-4.12% (inactive)	–
CCc1ccc(-c2cc(C)no2)cc1S(=O)(=O)NCCc1ccc(S(N)(=O)=O)cc1	-19.4% (inactive)	–
CCOc1ccc(-n2c(SCC(=O)NC3CCS(=O)(=O)C3)nnc2-c2cccnc2)cc1 (stereo not given)	3.46% (inactive)	–
Cc1ccc(SCC(=O)Nc2ccc3c(c2)OCCO3)cc1	-4.73% (inactive)	–
NC(=O)C1CC(=O)N(c2ccc(OCC(=O)NCc3ccccc3)cc2)C1 (stereo not given)	0.0429% (inactive)	–
CC(C)C(NS(=O)(=O)c1cccs1)C(=O)Nc1nc(C(C)(C)C)cs1 (stereo not given)	–	23.1 µM (active)
Cc1noc(C)c1-c1nc(Nc2ccccc2)c2ccccc2n1	0.567% (inactive)	–
O=C(CSc1ncnc2c1oc1ccccc12)NC1CCCC1	-11.6% (inactive)	–
Cc1cccc(-n2ncc(C(=O)N3CCN(c4ccc(Cl)cc4)CC3)c2C2CCN(C(=O)OC(C)(C)C)CC2)c1	–	9.2 µM (active)
O=C(Nc1ccc(-n2ccnc2P(=O)(O)c2ccccc2)cc1)c1ccccc1Br	-25.4% (inactive)	–
O=C(NCCCc1ccccc1)c1cc(COc2c(F)cccc2F)on1	-0.395% (inactive)	–
Cc1ccc(CS(=O)(=O)CCC(=O)NC2CC2)cc1	–	inactive
CCCCCCC1(C)NC(c2ccc3c(c2)OCO3)=CC(c2ccccc2O)N1 (stereo not given)	–	15.8 µM (active)
O=C(C1=C(O)C(=O)N(c2ncccn2)C1c1cccs1)c1ccco1 (stereo not given)	-0.816% (inactive)	–
CCCC(=O)Nc1nnc(-c2ccccc2)o1	-12.9% (inactive)	–
Cc1ccc(NC(=O)c2nc(S(=O)(=O)Cc3cccc(C)c3)ncc2Cl)cc1	–	0.651 µM (active)
Cc1nnc(NC(=O)CCC(=O)N2CCC(C)CC2)s1	-3.07% (inactive)	–
COc1ccc(NC(=O)CCCN2C(=O)CCn3nc(-c4cn(C)c5ccccc45)cc32)cc1OC	–	23.1 µM (active)
O=C(COc1ccc(Cl)cc1)Nc1ccc2c(c1)OCO2	-21.7% (inactive)	–
Cc1ccc(C(C(=O)NC2CCCC2)N(Cc2ccco2)C(=O)CCC(=O)Nc2ccccn2)cc1 (stereo not given)	–	16.4 µM (active)
COc1cc(OC)cc(C(=O)NCC(=O)N2CCCCCCC2)c1	3.53% (inactive)	–
COc1ccc(-c2[nH]ncc2CN(C)Cc2cccnc2)c(F)c1	-19.9% (inactive)	–
CN(C(=O)C1CCOC1)c1nnc(-c2cccnc2)s1 (stereo not given)	-7.53% (inactive)	–
CCN1CCc2nc(NC(=O)c3cc(F)c(F)cc3Cl)sc2C1	-22.7% (inactive)	–
CCC(C)(C)n1nnnc1C(c1cccs1)N1CCN(c2nc3ccccc3s2)CC1 (stereo not given)	–	15.8 µM (active)
Cc1nn(CC(=O)Nc2nc3ccccc3s2)c(C)c1[N+](=O)[O-]	-13.3% (inactive)	–
CCC1NC(=O)c2cccnc2-n2c1nc1ccc(C)cc1c2=O (stereo not given)	3.31% (inactive)	–

Structure (SMILES)	activity change, negative = growth inhibition	Potency
C=CCOc1c(Br)cc(/C=N\n2nnnc2N)cc1OC	-11.6% (inactive)	–
Cc1ccc(CNC(=O)COc2ccc3c(c2)CCC3)cc1	-13.2% (inactive)	–
Cc1cc(C(=O)COc2ccccc2Cl)c(C)n1C1CC1	–	6.51 µM (active)
COc1cc(OC)c(OC)cc1/C=N/Nc1ncnc2c1[nH]c1ccc(C)cc12	-26.5% (inactive)	–
COC(=O)c1cc(NC(=O)c2cccnc2)ccc1N1CCOCC1	0.201% (inactive)	–
CC/C(O)=C1\C(=O)CC(C)(C)CC1=NCCc1nc2ccccc2[nH]1	–	20.6 µM (active)
COc1cccc(-c2cc(NC(C)=O)c3ncc(-c4cccc(C(C)=O)c4)n3c2)c1	–	23.1 µM (active)
COC(=O)c1[nH]c2ccc(Br)cc2c1NC(=O)Oc1ccccc1	1.63% (inactive)	–
COc1ccc(C(=O)Nc2ccc(N3CCC(C)CC3)cc2)cc1Br	-28% (inactive)	–
COc1ccc(NC(=O)CCN2C(=O)/C(=C/c3ccc4c(c3)OCO4)SC2=S)cc1	-25.5% (inactive)	–
Nc1ncc(CN2CCCC(C(=O)Nc3ccc(-c4ccco4)cc3)C2)cn1 (stereo not given)	2.56% (inactive)	–
CCOC(=O)C1CCCN(C(=O)c2sc3nc(C)nc(N4CCOCC4)c3c2C)C1 (stereo not given)	-8.49% (inactive)	–
COc1ccc(S(=O)(=O)N2CCC(C(=O)NCc3ccco3)CC2)cc1C	-21.2% (inactive)	–
CC(C)c1nc(CNC(=O)CC2C(=O)NCCN2Cc2ccoc2)cs1 (stereo not given)	-1.5% (inactive)	–
C=CCn1c(SCC(=O)NCc2ccccc2)nnc1-c1cc(Br)ccc1O	-18% (inactive)	–
CC(C)n1ncc2c(C(=O)N3CCN(Cc4cccs4)CC3)cc(C3CC3)nc21	–	25.9 µM (active)
Cn1c(SCC(=O)N2CCCC2)nnc1-c1cccs1	-2.82% (inactive)	–
CC(=O)N1CCCc2cc(S(=O)(=O)N3CCC(C(=O)NC4CCCCC4)CC3)ccc21	-0.0784% (inactive)	–
CCOC(=O)C1=C(CN2CCCCCC2)NC(=O)NC1c1cccc([N+](=O)[O-])c1 (stereo not given)	–	20.6 µM (active)
Cc1cc(-n2nc(C)cc2C)n2nc(C)c(-c3ccccc3)c2n1	-1.3% (inactive)	–
CSCCC(NC(=O)COc1ccccc1)C(=O)N1CCN(c2cccc(C(F)(F)F)c2)CC1 (stereo not given)	–	13 µM (active)
CCOC(=O)c1ccc[n+](CC(=O)Nc2ccccc2OC(F)F)c1	1.71% (inactive)	–
CC(C)c1cc(C(=O)N/N=C/c2ccoc2)c(O)c(C(C)C)c1	12.3% (inactive)	–
O=C(Nc1nsc(-c2ccccc2)n1)c1ccncc1	-26.7% (inactive)	–
Cc1nc2c(ncn2-c2ccccc2)c(=O)n1NC(=O)CN1CCCC1	3.93% (inactive)	–
O=C(Cc1ccc(Br)cc1)NCCc1ccccc1	-19.9% (inactive)	–
COc1ccccc1CNC(=O)CNC(=O)c1cn(-c2ccccc2OC)c(=O)c2ccccc12	-18.7% (inactive)	–

Structure (SMILES)	activity change, negative = growth inhibition	Potency
C=CCn1c(SCc2c(C)noc2C)nc2sc3c(c2c1=O)CCC(C)C3 (stereo not given)	–	16.4 µM (active)
CCOC(=O)c1ccccc1NC(=O)CSc1nc2ccccc2c(=O)[nH]1	-14% (inactive)	–
CN(C)C(=O)Cn1c(=O)n(S(=O)(=O)c2ccccc2)c2ccccc21	1.81% (inactive)	–
CNC(=S)N1N=C(c2ccccc2)CC1c1ccc(Br)cc1 (stereo not given)	-23% (inactive)	–
COc1cccc(CNC(=O)C2CCN(S(=O)(=O)c3cccc4cccnc34)CC2)c1	-14.2% (inactive)	–
O=C(c1cc(-c2ccc(F)cc2)on1)N1CCN(c2ccc(F)cc2)CC1	1.37% (inactive)	–
CCN1C(=O)C(CC(=O)Nc2cc(C)ccc2C)SC1=Nc1ccc(S(N)(=O)=O)cc1 (stereo not given)	-22.5% (inactive)	–
COc1ccc2[nH]cc(CCNc3ncnc4ccc(-c5ccccc5CN(C)C)cc34)c2c1	-24% (inactive)	–
CCN(CC)c1ccc(/C=N/NC(=O)CNC(=O)c2cccs2)cc1	-28% (inactive)	–
CCc1ccc(NC(=O)Cn2ncn3c(cc4ccccc43)c2=O)cc1	-18.2% (inactive)	–
COc1ccc(N2CCN(c3nc(-c4ccccc4F)nc4ccccc34)CC2)cc1	–	16.4 µM (active)
C=CCOC(=O)c1ccccc1C(=O)OCC=C	-12.2% (inactive)	–
CC(=O)Nc1c2c(nn1-c1cccc(C)c1)CSC2	7.88% (inactive)	–
O=C(NC(=S)NC1CCCCC1)c1ccc(Cl)cc1	-24.8% (inactive)	–
CCOC(=O)c1c(C)[nH]c(C)c1C(=O)CSc1nc(N)cc(N)n1	-4.75% (inactive)	–
CCCCC/C=C\C/C=C\CCCCCCCCCC(=O)O	6.04% [at 4.12 µM] (inactive)	–
CCCCCCCC1(C)NC(=O)N(CC(=O)Nc2cc(C)on2)C1=O (stereo not given)	-2.67% (inactive)	–
CN(Cc1c(F)cccc1Cl)S(=O)(=O)c1cccs1	-16% (inactive)	–
CC(=O)Nc1cccc(C(=O)OCC(=O)NCc2cc(C)c(O)c(C)c2)c1	6.94% (inactive)	–
C#CCOCCOCCOCCNc1nc(N2CCN(C(=O)C([C@@H](C)CC)n3cc(C(N)COC(=O)C(F)(F)F)nn3)CC2)nc(N2CCN(C(=O)[C@H](CCCCN)n3cc(C(N)CC(C)C)nn3)CC2)n1 (stereo not given in full)	-1.26% (inactive)	–
Cc1cccc(N(CC(=O)N2CCOCC2)S(C)(=O)=O)c1	-1.19% (inactive)	–
OCCN1CCN(CCO)C1=S	-13.3% (inactive)	–
Cc1ccccc1-c1nnc(SCC(=O)NCc2ccc3c(c2)OCO3)n1C	-2.12% (inactive)	–
COc1ccc2c(Cl)c(-c3nnco3)sc2c1	-8.82% (inactive)	–
COCC(=O)Nc1c(C(=O)N2CCCC2)oc2ccccc12	-12% (inactive)	–
CCSc1nnc(NC(=O)c2cc(=O)c3cc(C)c(C)cc3o2)s1	-14.3% (inactive)	–
CCOc1ccc(/C(O)=C2/C(=O)C(=O)N(Cc3cccnc3)C2c2ccc(N(C)C)cc2)c(C)c1 (stereo not given)	0.155% (inactive)	–

Structure (SMILES)	activity change, negative = growth inhibition	Potency
CC(/C=C/c1ccco1)=N/NC(=O)C1COc2ccccc2O1 (stereo not given)	–	16.4 µM (active)
Brc1ccc(OCCn2ccnc2)cc1	-7.13% (inactive)	–
COc1ccc(N2CCN(C(=O)COC(=O)c3cccc(S(=O)(=O)Nc4ccccc4OC)c3)CC2)cc1	–	20.6 µM (active)
COc1ccc(Cl)cc1N(CC(=O)N1CCCCC1)S(C)(=O)=O	-8.52% (inactive)	–
Cn1c(C(=O)Nc2cccc(C(F)(F)F)c2)cc2c(=O)n3ccccc3nc21	–	9.2 µM (active)
CCOC(=O)c1[nH]c2ccc(C)cc2c1N=C(C)N(C)C	3.19% (inactive)	–
O=C(Nc1ccccc1-c1ccccc1)c1cccs1	–	23.1 µM (active)
CCCCNC(=O)C[C@@H]1C[C@@]2(C(=O)OCC)CCC=C2N(Cc2cccc3ccccc23)C1=O	–	16.4 µM (active)
Cc1ccc(NC(=O)c2cc([N+](=O)[O-])ccc2Cl)c(O)c1	-26.4% (inactive)	–
O=C(Cc1ccc([N+](=O)[O-])cc1)Nc1ccc(C(=O)N2CCOCC2)cc1	-10.5% (inactive)	–
Cc1ccc(Cl)cc1NC(=O)CCC(=O)N1CC(C)Sc2ccccc21 (stereo not given)	–	18.4 µM (active)
CC(CCO)Nc1nc2c([nH]1)c(=O)n(C)c(=O)n2C (stereo not given)	-0.337% (inactive)	–
CCC(C)NC(=O)c1ccccc1NC(=O)c1ccccc1N(C)S(C)(=O)=O (stereo not given)	-19.8% (inactive)	–
O=C(Nc1ccon1)c1nc[nH]c1C(=O)NCc1ccccc1	-23.3% (inactive)	–
O=C(O)CC(c1ccccc1F)N1Cc2ccccc2C1=O (stereo not given)	2.01% (inactive)	–
COc1ccc(OC)c(CN2C(=O)CCC2(C)C(=O)NC2CCCCCC2)c1 (stereo not given)	–	inactive
Cc1ccc(C(=O)NCC(=O)OCc2nnc(-c3ccccc3)o2)cc1	10.3% (inactive)	–
O=c1c2c(nc3cc(-c4cccc(Cl)c4)[nH]n13)CCCC2	–	20.6 µM (active)
Cc1cc(-c2ccnc(-n3ncc(C(=O)NC(C)(C)CO)c3C3CC3)n2)c(C)s1	–	23.1 µM (active)
COc1cccc(OC)c1C(=O)OCC(=O)/C(C#N)=C(\C)N	-3.38% (inactive)	–
COc1ccccc1NC(=O)c1ccc2nc(N3C(=O)CCC3=O)sc2c1	-2.13% (inactive)	–
COc1ccc(-c2cc(C(=O)N(C)CC(=O)Nc3ccccc3Cl)c3ccccc3n2)cc1OC	–	9.2 µM (active)
O=C(O)CCC(=O)N(Cc1ccccc1)Cc1ccccc1	2.82% (inactive)	–
CCCC1C(c2ccccc2)C(C#N)(C#N)C2(C#N)CC1(N)NC2=O (stereo not given)	2.33% (inactive)	–
